Test results as given in PubChem BioAssay (NCATS).
Records with an inconclusive call do not appear. Calls of active or inactive are those of the source. Calls follow the shape of the dose curve; as a rule, active = well fitted curve in the direction sought with a large enough effect; inconclusive = small, poorly fitted or top-dose-only effect, or another doubt; inactive = no such curve, though single readings can be large; an effect the other way counts as inactive or inconclusive.

target: phosphoglycerate mutase (Leishmania major) (UniProt Q4Q090); test: qHTS Validation Assay to Find Inhibitors of Phosphoglycerate Mutase (AID 504548); settings: biochemical enzyme activity; series mostly up to 57.5 µM;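 also: end-point luminescence from Kinase-GloPlus after the PGAM reaction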
In short: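 L. major PGAM (1.25nM final) was added to substrate buffer and pinned compound, incubated 45 minutes at room temperature, then Kinase-GloPlus added; luminescence read after 10 minutes. Buffer: 100 mM TEA pH 7.6, 5 mM MgCl2, 0.01% Tween-20.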

Sequence of phosphoglycerate mutase (Leishmania major) (Q4Q090 1-553): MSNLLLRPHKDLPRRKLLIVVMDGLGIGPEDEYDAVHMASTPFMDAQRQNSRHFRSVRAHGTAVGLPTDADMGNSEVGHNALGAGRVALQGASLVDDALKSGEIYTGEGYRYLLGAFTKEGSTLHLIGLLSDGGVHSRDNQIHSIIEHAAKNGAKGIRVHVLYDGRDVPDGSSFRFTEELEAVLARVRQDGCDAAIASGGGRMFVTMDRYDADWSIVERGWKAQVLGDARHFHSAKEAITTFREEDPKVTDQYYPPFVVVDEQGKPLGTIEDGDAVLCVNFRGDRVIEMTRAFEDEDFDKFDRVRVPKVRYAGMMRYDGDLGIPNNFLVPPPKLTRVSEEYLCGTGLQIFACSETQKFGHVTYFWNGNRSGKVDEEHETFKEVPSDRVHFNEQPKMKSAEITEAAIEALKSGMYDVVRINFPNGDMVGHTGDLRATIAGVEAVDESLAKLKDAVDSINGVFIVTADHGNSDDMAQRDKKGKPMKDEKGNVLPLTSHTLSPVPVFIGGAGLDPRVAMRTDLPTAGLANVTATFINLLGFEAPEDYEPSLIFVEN

Question: With `O=C(O)c1nn(Cc2ccc(Cl)cc2Cl)c2ccccc12` as the compound, how does the outcome read?
Answer: Its outcome is “inactive”.

Question: For `NC(=O)CN1CCCC1=O`, which outcome is on record?
Answer: The outcome was “inactive”.

Question: Which outcome does the source give for `COc1ccc(C(=O)N2CCCC2=O)cc1` here?
Answer: Its outcome is “inactive”.

Question: For `COC(=O)C1=CCCN(C)C1`, which outcome is on record?
Answer: The outcome was “inactive”.

tested on: not listed separately; test: Inducers of the Endoplasmic Reticulum Stress Response (ERSR) in human glioma: Validation (AID 504836); settings: human glioma cells, ER stress response reporter; series mostly up to 38.3 µM
In short: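 Stably transfected U87-MG glioma cells carrying a GRP78-based luciferase sensor; 16 h compound incubation. Luminescence end-point read 10 min after Bright-Glo addition at room temperature.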

Question: With `COc1ccccc1N1CCN(CCCNc2cc(=O)n(C)c(=O)n2C)CC1` as the compound, how does the outcome read?
Answer: The outcome was “inactive”.

Question: For `O=C(O)c1cccnc1Nc1cccc(C(F)(F)F)c1`, which outcome is on record?
Answer: Its outcome is “inactive”.

Question: With `NCCc1cnc[nH]1` as the compound, how does the outcome read?
Answer: The outcome was “inactive”.

Question: Which outcome does the source give for `CN(C)CCN(Cc1cccs1)c1ccccn1` here?
Answer: The outcome was “inactive”.

Question: With `Nc1ccn([C@H]2CC[C@@H](CO)O2)c(=O)n1` as the compound, how does the outcome read?
Answer: The outcome was “inactive”.

Question: Which outcome does the source give for `Cc1ccc(C(=O)Nc2ccc(S(=O)(=O)O)c3cc(S(=O)(=O)O)cc(S(=O)(=O)O)c23)cc1NC(=O)c1cccc(NC(=O)Nc2cccc(C(=O)Nc3cc(C(=O)Nc4ccc(S(=O)(=O)O)c5cc(S(=O)(=O)O)cc(S(=O)(=O)O)c45)ccc3C)c2)c1` here?
Answer: The outcome was “inactive”.

Question: With `Cc1cccc(C)c1NC(=O)C(C)N` (stereo unspecified) as the compound, how does the outcome read?
Answer: The outcome was “inactive”.

Question: With `Oc1ccc(O)cc1` as the compound, how does the outcome read?
Answer: The outcome was “inactive”.

Question: For `CCOC(=O)C1=C[C@]2(CC)CCCN3CCc4c(n1c1ccccc41)[C@@H]32`, which outcome is on record?
Answer: Its outcome is “inactive”.

Question: For `O=C(O)c1nn(Cc2ccc(Cl)cc2Cl)c2ccccc12`, which outcome is on record?
Answer: Its outcome is “inactive”.

Question: Which outcome does the source give for `CCCC(C(=O)OCCN(CC)CC)(c1ccccc1)c1ccccc1` here?
Answer: Its outcome is “inactive”.

Question: Which outcome does the source give for `Cc1ccc(=O)n(-c2ccccc2)c1` here?
Answer: The outcome was “inactive”.

Question: Which outcome does the source give for `CCCOc1ccccc1-c1nc2n[nH]nc2c(=O)[nH]1` here?
Answer: The outcome was “inactive”.

Question: For `NC(=O)CN1CCCC1=O`, which outcome is on record?
Answer: The outcome was “inactive”.

Question: For `CN(C)CCCN1c2ccccc2Sc2ccc(C(F)(F)F)cc21`, which outcome is on record?
Answer: Its outcome is “inactive”.

Question: Which outcome does the source give for `COc1ccc(CN(CCN(C)C)c2ccccn2)cc1` here?
Answer: The outcome was “inactive”.

Question: For `CN(C)CCOC(c1ccccc1)c1ccccc1`, which outcome is on record?
Answer: The outcome was “inactive”.
